# According to PubChem BioAssay (Tox21):
# Values joined by “and” are separate entries in the source; they are usually repeats but may differ in a detail not shown here. Equal entries are not always repeated. Records with an inconclusive call do not appear. Entries that show only a call come without a potency. Active and inactive are the calls of the source. Unless noted, calls come from the whole dose curve; as a rule, active = well fitted curve in the direction sought with a large enough effect in the repeat runs; inconclusive = weak or mixed curves; inactive = no such curve, though single readings can be large; an effect the other way counts as inactive or inconclusive.
# What was measured:
# [1] = qHTS assay for small molecule agonists of the p53 signaling pathway (AID 651631; calls by dose curve; note: nearly all actives have a fitted effect of over 15% in size; note: potency is the fitted concentration of half-maximal effect)
# Summary of the method: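 Agonist mode screen using a stably integrated beta-lactamase gene under p53 response elements in HCT-116 cells. Compound exposure lasts 16 h at 37 °C; fluorescence intensity is measured following 2 h FRET substrate loading.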
# [2] = qHTS assay for small molecules that induce genotoxicity in human embryonic kidney cells expressing luciferase-tagged ATAD5 (AID 651632); note: nearly all actives have a fitted effect of over 15% in size
# Summary of the method: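 Quantitative HTS in HEK293T expressing luciferase-tagged ATAD5, whose levels rise upon DNA damage. Exposure ran 16 hr at 37C and 5% CO2, with luminescence read 30 min after Amplite addition at room temperature.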
# [3] = qHTS assay for small molecule agonists of the p53 signaling pathway - cell viability (AID 651633; calls by dose curve; note: nearly all actives have a fitted effect of over 30% in size; note: potency is the fitted concentration of half-maximal effect)
# Summary of the method: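 p53RE-bla cells were treated with compound for 16 hours at 37 C. Cytotoxicity was then measured as CellTiter-Glo luminescence after 30 min at room temperature.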
# [4] = qHTS assay for small molecules that induce genotoxicity in human embryonic kidney cells expressing luciferase-tagged ATAD5 - cell viability (AID 651634; calls by dose curve; note: nearly all actives have a fitted effect of over 25% in size; note: potency is the fitted concentration of half-maximal effect)
# Summary of the method: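 After 15.5 hr incubation with compound at 37C, 5% CO2, HEK293T ATAD5-luciferase cells received CellTiter-Fluor reagent; fluorescence intensity was quantified following 30 min at 37C.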
# [5] = qHTS assay for small molecule disruptors of the mitochondrial membrane potential - cell viability (AID 720634; calls by dose curve;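 note: human HepG2 liver cancer cells; nearly all actives have a fitted effect of over 20% in size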)
# Summary of the method: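 ATP-based luminescent viability readout (CellTiter-Glo, 30 min, room temperature) in HepG2 cells multiplexed with the m-MPI membrane potential dye; compound exposure lasted 1 hr at 37 C.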
# [6] = qHTS assay to test for compound auto fluorescence at 590 nm (red) in HepG2 cells (AID 720674); note: potency is the fitted concentration of half-maximal effect
# Summary of the method: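 Seeding: 2,000 HepG2 cells/well, MEM/10% FBS, overnight 37 C. Dosing: compound vs DMSO. Incubation: 1 hr, 37 C, 5% CO2. Read: fluorescence 540 ex/590 em, Rose Bengal sodium as red reference.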
# [7] = qHTS assay to test for compound auto fluorescence at 535 nm (green) in HepG2 cells (AID 720675); note: potency is the fitted concentration of half-maximal effect
# [8] = qHTS assay to test for compound auto fluorescence at 460 nm (blue) in HEK293 cells (AID 720678)
# Summary of the method: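 Intrinsic compound fluorescence is recorded in live HEK293 cultures after overnight incubation at 37C, 5% CO2, using excitation 405 nm and emission 460 nm. Values are referenced to triamterene.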
# [9] = qHTS assay to test for compound auto fluorescence at 590 nm (red) in HEK293 cells (AID 720679); note: potency is the fitted concentration of half-maximal effect
# Summary of the method: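 Red autofluorescence, HEK293 cells: 2,000 cells/well; attach 4-5 hr 37C; add 23 nL cpd or DMSO; incubate o/n 37C 5% CO2; read Ex540/Em590; Rose Bengal sodium reference.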
# [10] = qHTS assay to test for compound auto fluorescence at 535 nm (green) in HEK293 cells (AID 720680); note: potency is the fitted concentration of half-maximal effect
# [11] = qHTS assay to test for compound auto fluorescence at 460 nm (blue) in HEK293 cell free culture (AID 720681)
# Summary of the method: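 Compounds were added to cell-free DMEM with 10% FBS and fluorescence read directly. The blue channel used 405 nm excitation and 460 nm emission, with triamterene as the reference fluorophore.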
# [12] = qHTS assay to test for compound auto fluorescence at 535 nm (green) in HEK293 cell free culture (AID 720682); note: potency is the fitted concentration of half-maximal effect
# Summary of the method: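 No cells present: wells hold DMEM supplemented with 10% FBS, into which compound or vehicle is pinned. Green emission is then recorded (485 nm excitation, 535 nm emission) and scaled to fluorescein.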
# [13] = qHTS assay to test for compound auto fluorescence at 590 nm (red) in HEK293 cell free culture (AID 720683); note: potency is the fitted concentration of half-maximal effect
# Summary of the method: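 Cell-free wells of DMEM with 10% FBS received compound, and intrinsic fluorescence was read at excitation/emission 540/590 nm. Values expressed as equivalence to Rose Bengal sodium.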
# [14] = qHTS assay to test for compound auto fluorescence at 590 nm (red) in HepG2 cell free culture (AID 720684); note: potency is the fitted concentration of half-maximal effect
# Summary of the method: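 Rose Bengal sodium served as the reference for red signal. Test compounds were dispensed into serum-containing MEM (10% FBS) without cells, and plates were read at 540/590 nm.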
# [15] = qHTS assay to test for compound auto fluorescence at 460 nm (blue) in HepG2 cell free culture (AID 720685)
# Summary of the method: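 Cell-free plates of MEM plus 10% FBS received 23 nL compound or DMSO vehicle; blue-channel (405/460 nm) intensity scored against triamterene as reference fluorophore.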
# [16] = qHTS assay to test for compound auto fluorescence at 535 nm (green) in HepG2 cell free culture (AID 720686); note: potency is the fitted concentration of half-maximal effect
# [17] = qHTS assay to test for compound auto fluorescence at 460 nm (blue) in HepG2 cells (AID 720687)
# Summary of the method: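 HepG2 cells in MEM with 10% FBS, attached overnight at 37 C, were exposed to compound or DMSO for 1 hr at 37 C, 5% CO2. Blue fluorescence was read at 405/460 nm, with triamterene as reference fluorophore.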
# [18] = qHTS assay for small molecule disruptors of the mitochondrial membrane potential (AID 720635); note: potency is the fitted concentration of half-maximal effect
# Summary of the method: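 HepG2 cells exposed to compound 1 hr at 37C, then Mito-MPS dye 30 min. Ratio read of aggregate (540/590 nm) versus monomer (490/535 nm) fluorescence.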
# [19] = target: Glucocorticoid receptor (Homo sapiens) (UniProt P04150); experiment: qHTS assay to identify small molecule agonists of the glucocorticoid receptor (GR) signaling pathway (AID 720691; active = well fitted activation curve with a large enough effect in the signal ratio in the repeat runs, not every such curve was filed as active; the % refers to the signal ratio); details: GR-bla HeLa, beta-lactamase reporter ratio, 18 h; activation: at 62.4 µM (top of the series)
# Summary of the method: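 Cells: GR-bla HeLa, endogenous GR with stably integrated GRE-beta-lactamase reporter. Treatment 18 h, 37 C, compounds delivered in DMSO. Detection via LiveBLAzer B/G FRET substrate, 2 h RT, fluorescence intensity.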
# [20] = target: Glucocorticoid receptor (Homo sapiens) (UniProt P04150); experiment: qHTS assay to identify small molecule antagonists of the glucocorticoid receptor (GR) signaling pathway (AID 720692; active = well fitted inhibition curve with a large enough effect in the signal ratio in the repeat runs, not every such curve was filed as active; the % refers to the signal ratio)
# Summary of the method: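 Quantitative HTS in antagonist format: HeLa cells expressing endogenous GR and a stably integrated GRE-bla reporter, stimulated with 5 nM dexamethasone (final) alongside test compounds for 18 h.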
# Tags give direction and shape of the fitted curve or compound fluorescence and quenching.
# Glucocorticoid receptor (Homo sapiens), sequence (P04150 whole entry, looked up): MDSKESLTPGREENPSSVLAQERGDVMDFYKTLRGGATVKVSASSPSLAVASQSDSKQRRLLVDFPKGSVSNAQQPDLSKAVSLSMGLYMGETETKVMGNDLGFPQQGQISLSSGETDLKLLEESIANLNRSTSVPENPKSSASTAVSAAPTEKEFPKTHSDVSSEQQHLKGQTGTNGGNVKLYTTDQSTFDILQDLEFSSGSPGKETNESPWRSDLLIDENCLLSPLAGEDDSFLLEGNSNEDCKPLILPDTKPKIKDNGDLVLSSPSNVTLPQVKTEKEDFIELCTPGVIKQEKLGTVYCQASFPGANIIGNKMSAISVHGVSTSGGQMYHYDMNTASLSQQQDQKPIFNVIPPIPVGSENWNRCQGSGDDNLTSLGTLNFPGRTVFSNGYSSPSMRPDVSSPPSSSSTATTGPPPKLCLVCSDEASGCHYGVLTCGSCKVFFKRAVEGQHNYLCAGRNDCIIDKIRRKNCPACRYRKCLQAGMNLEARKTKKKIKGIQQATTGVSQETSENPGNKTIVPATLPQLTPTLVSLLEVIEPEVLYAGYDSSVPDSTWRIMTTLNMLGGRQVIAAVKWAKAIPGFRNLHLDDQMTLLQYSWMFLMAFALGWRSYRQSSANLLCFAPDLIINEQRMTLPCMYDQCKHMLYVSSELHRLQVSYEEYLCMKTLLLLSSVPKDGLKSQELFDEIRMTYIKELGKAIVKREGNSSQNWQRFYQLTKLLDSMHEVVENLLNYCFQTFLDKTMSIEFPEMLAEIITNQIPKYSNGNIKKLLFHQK
Compound,Potency [1],Potency [2],Potency [3],Potency [4],Potency [5],Potency [6],Potency [7],Potency [8],Potency [9],Potency [10],Potency [11],Potency [12],Potency [13],Potency [14],Potency [15],Potency [16],Potency [17],Potency [18],Potency [19],Potency [20]
CCN=c1cc2oc3cc(NCC)c(C)cc3c(-c3ccccc3C(=O)OCC)c-2cc1C,48.4 µM (active),inactive,60.9 µM (active) and 15.4 µM (active),9.65 µM (active) and 6.86 µM (active),inactive,3.55 µM (active) and 3.98 µM (active),39.8 µM (active) and 35.5 µM (active),inactive,4.47 µM [fluorescent] (active) and 6.31 µM [fluorescent] (active),39.8 µM [fluorescent] (active),inactive,39.8 µM [fluorescent] (active),3.16 µM [fluorescent] (active) and 4.47 µM [fluorescent] (active),2.82 µM [fluorescent] (active) and 3.55 µM [fluorescent] (active),inactive,39.8 µM [fluorescent] (active),inactive,–,–,–
C=C(C)C(=O)OCCC[Si](Cl)(Cl)Cl,inactive,inactive,inactive,inactive,–,inactive,inactive,inactive,inactive,inactive,inactive,inactive,–,inactive,inactive,inactive,inactive,61.7 µM (active),inactive,–
CCc1cccc(C)c1,inactive,inactive,inactive,inactive,inactive,inactive,inactive,inactive,inactive,inactive,inactive,inactive,inactive,inactive,inactive,inactive,inactive,–,inactive,inactive
O=S(=O)(O)CCCN1CCOCC1,inactive,inactive,inactive,inactive,inactive,inactive,inactive,inactive,inactive,inactive,inactive,inactive,inactive,inactive,inactive,inactive,inactive,inactive,inactive,inactive
COc1cc(C=C2CCC/C(=C\c3ccc(O)c(OC)c3)C2=O)ccc1O,11.9 µM (active),inactive,16.8 µM (active),23.7 µM (active),–,inactive,inactive,inactive,inactive,inactive,inactive,inactive,inactive,inactive,inactive,inactive,inactive,4.95 µM (active),–,–
CCCCCCCC/C=C\CCCCCCCC(=O)OCCOC(=O)CCCCCCC/C=C\CCCCCCCC,inactive,inactive,inactive,inactive,inactive,inactive,inactive,inactive,inactive,inactive,inactive,inactive,inactive,inactive,inactive,inactive,inactive,79.8 µM (active),–,–
C=CC(C)(CCC=C(C)C)OC(=O)/C=C/c1ccccc1 (stereo not drawn),inactive,inactive,inactive,inactive,inactive,inactive,inactive,inactive,inactive,inactive,inactive,inactive,–,inactive,inactive,inactive,inactive,–,–,–
O=C(O)CC(=O)O,inactive,inactive,inactive,inactive,inactive,inactive,inactive,inactive,inactive,inactive,inactive,inactive,inactive,inactive,inactive,inactive,–,–,inactive,–
Cn1cnc2ncnc(N)c21,inactive,inactive,inactive,inactive,inactive,inactive,inactive,inactive,inactive,inactive,inactive,inactive,–,inactive,inactive,inactive,inactive,–,–,–
CCCCOC(=O)C(C)CC (stereo not drawn),inactive,inactive,inactive,inactive,inactive,inactive,inactive,inactive,inactive,inactive,inactive,inactive,inactive,inactive,inactive,inactive,inactive,–,inactive,–
CNC(=O)c1cc(Oc2ccc(NC(=O)Nc3ccc(Cl)c(C(F)(F)F)c3)cc2)ccn1,5.96 µM (active),inactive,5.96 µM (active),16.8 µM (active),–,inactive,inactive,inactive,inactive,inactive,inactive,inactive,–,inactive,inactive,inactive,inactive,0.88 µM (active),–,–
O=C(c1ccccc1)c1cc(Cl)ccc1O,inactive,inactive,inactive,inactive,inactive,inactive,inactive,inactive,inactive,inactive,inactive,inactive,inactive,inactive,inactive,inactive,inactive,25.9 µM (active),inactive,inactive
S=P(N1CC1)(N1CC1)N1CC1,14.4 µM (active),inactive,inactive,inactive,inactive,inactive,inactive,inactive,inactive,inactive,inactive,inactive,inactive,inactive,inactive,inactive,inactive,inactive,inactive,inactive
COC(=O)NCCC[Si](OC)(OC)OC,inactive,inactive,inactive,inactive,inactive,inactive,inactive,inactive,inactive,inactive,inactive,inactive,inactive,inactive,inactive,inactive,inactive,–,–,–
